# Inconclusive results are not listed. Active and inactive are the calls of the source. Unless noted, calls follow the shape of the dose curve; as a rule, active = well fitted curve in the direction sought with a large enough effect; inconclusive = small, poorly fitted or top-dose-only effect, or another doubt; inactive = no such curve, though single readings can be large; an effect the other way counts as inactive or inconclusive.
# Columns and labels:
# [1] = High-throughput drug toxicity screening in the BPDCN cell line Cal-1 (AID 1224825; call rule not given here); settings: Cal-1 BPDCN cell viability, qHTS; at 45.8 µM (top of the series) unless noted
# Outline: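 500 Cal-1 cells/well, RPMI + glutamine + 10% FBS (phenol red-free); cpd added by pin tool; 48 h, 37C, 5% CO2; CTG 15 min RT, lumi read. Normalised: DMSO 100%, bortezomib 9.2 uM 0%.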
# [2] = qHTS assay for measurement of the activity of small molecule inhibitors on Zika virus induced Caspase-3 activity in human iPSC derived neural progenitor cells (hNPCs) (AID 1224857); also: nearly all actives have a fitted effect of over 65% in size; also: potency is read from the fitted curve at half-maximal effect
# Outline: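 Zika virus (2 FFU/cell) infection of human iPSC-derived NPCs, 6 h, following 1 h compound preincubation. Read-out: Caspase-Glo 3/7 luminescence.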
# [3] = qHTS assay for measurement of the activity of small molecule inhibitors on Zika virus induced Caspase-3 activity in human astrocytoma cells (AID 1224859); also: potency is read from the fitted curve at half-maximal effect
# Outline: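 Caspase activation in ZIKV-infected SNB-19 cells (2 FFU/cell, 6 h) measured by Caspase-Glo 3/7 luminescence after 30 min RT; compound pre-incubated 1 h; normalised to uninfected and infected controls.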
# [4] = qHTS Screen of the MIPE 4.0 Collection Against Ewings Sarcoma (RDES) (AID 1259252); also: nearly all actives have a fitted effect of over 35% in size; also: potency is read from the fitted curve at half-maximal effect
# Outline: (§1)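 Cells plated in serum-containing RPMI (5% FBS) and treated with compound dilutions for 48 h. Readout luminescent viability; normalization relied on vehicle (no inhibition) and media-only columns (full inhibition).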
# [5] = qHTS Screen of the MIPE 4.0 Collection Against Ewings Sarcoma (TC71) (AID 1259253); also: nearly all actives have a fitted effect of over 40% in size; also: potency is read from the fitted curve at half-maximal effect
# Outline: as §1
# [6] = qHTS Screen of the MIPE 4.0 Collection Against Ewings Sarcoma (EW8) (AID 1259255); also: nearly all actives have a fitted effect of over 35% in size; also: potency is read from the fitted curve at half-maximal effect;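 as to viability: 100% = DMSO-treated cells and 0% = medium-only wells without cells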
# Outline: as §1
# [7] = qHTS Screen of the MIPE 4.0 Collection Against Ewings Sarcoma (TC32) (AID 1259256); also: nearly all actives have a fitted effect of over 45% in size; also: potency is read from the fitted curve at half-maximal effect
# Outline: as §1
# [8] = P-glycoprotein substrates identified in KB-8-5-11 adenocarcinoma cell line, qHTS therapeutic library screen (AID 1346987); also: nearly all actives have a fitted effect of over 65% in size; also: potency is read from the fitted curve at half-maximal effect
# Outline: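 KB-8-5-11, a colchicine-selected P-gp-overexpressing KB-3-1 subline, was grown without colchicine for the assay. Cells were seeded at 500 cells/well, dosed in concentration-response and incubated 72 h at 37 degree C, 5% CO2. Viability was read by CellTiter-Glo luminescence.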
# [9] = NS1 protein of Zika virus - qHTS assay to identify small molecule inhibitors in human HEK 293 cells (AID 1347053); also: nearly all actives have a fitted effect of over 55% in size; also: potency is read from the fitted curve at half-maximal effect
# Outline: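 HEK 293 cells, seeded 20 h at 37 C, were pretreated with compound 1 h, then infected with ZIKV MR766 (MOI = 0.5) for 24 h. NS1 was read by TR-FRET with two anti-NS1 antibodies, normalized to uninfected and infected wells.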
# [10] = qHTS of pediatric cancer cell lines to identify multiple opportunities for drug repurposing: Primary screen for DAOY cells (AID 1347090); also: nearly all actives have a fitted effect of over 55% in size; also: potency is read from the fitted curve at half-maximal effect
# Outline: (§2)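 Cell viability, CellTiter-Glo luminescence; 500-1,000 cells/well, 8- or 11-point titration, 48 h compound exposure at 37 degrees C, 5% CO2. Controls: DMSO neutral, bortezomib 2.3 µM final as positive.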
# [11] = qHTS of pediatric cancer cell lines to identify multiple opportunities for drug repurposing: Primary screen for SJ-GBM2 cells (AID 1347091); also: potency is read from the fitted curve at half-maximal effect
# Outline: as §2
# [12] = qHTS of pediatric cancer cell lines to identify multiple opportunities for drug repurposing: Primary screen for A673 cells (AID 1347092); also: nearly all actives have a fitted effect of over 45% in size; also: potency is read from the fitted curve at half-maximal effect
# Outline: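 Cells are plated, rested 5 h, dosed by pintool, incubated 48 h, then lysed with CellTiter-Glo and read by luminescence. DMSO is the neutral control; bortezomib at 2.3 uM final is the positive control.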
# [13] = qHTS of pediatric cancer cell lines to identify multiple opportunities for drug repurposing: Primary screen for SK-N-MC cells (AID 1347093); also: potency is read from the fitted curve at half-maximal effect
# Outline: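 Metabolically active cells were quantified by ATP-dependent luminescence (CellTiter-Glo, 15 min at room temperature) following 48 h treatment. Cells had been plated at 500-1,000 per well and settled for 5 h beforehand.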
# [14] = qHTS of pediatric cancer cell lines to identify multiple opportunities for drug repurposing: Primary screen for BT-37 cells (AID 1347094); also: potency is read from the fitted curve at half-maximal effect
# Outline: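 CRCs from 8- or 11-point titrations (lowest final 0.59 nM NPC, 0.78 nM MIPE). Cell viability: CellTiter-Glo after 48 h incubation, 15 min room-temperature development, luminescence imaging.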
# [15] = qHTS of pediatric cancer cell lines to identify multiple opportunities for drug repurposing: Primary screen for TC32 cells (AID 1347089); also: nearly all actives have a fitted effect of over 60% in size; also: potency is read from the fitted curve at half-maximal effect
# Outline: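 Measured quantity: luminescence from CellTiter-Glo, reflecting metabolically active TC32 cells following 48 h of compound. Curves came straight from multi-point titrations, with 8 or 11 points in primary and 11 in confirmatory screening.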
SMILES,viability (% of control) [1],Potency [2],Potency [3],Potency [4],Potency [5],Potency [6],Potency [7],Potency [8],Potency [9],Potency [10],Potency [11],Potency [12],Potency [13],Potency [14],Potency [15]
Cn1cnc(=N)c2[nH]cnc21,8.73%,inactive,inactive,296 nM (active),235 nM (active),209 nM (active),132 nM (active),10500 nM (active),inactive,1180 nM (active),1480 nM (active),187 nM (active),83.3 nM (active),1370 nM (active),–
O=C(C=CC=Cc1ccc2c(c1)OCO2)N1CCCCC1,101%,14800 nM (active),10500 nM (active),inactive,inactive,inactive,inactive,inactive,–,inactive,inactive,inactive,inactive,inactive,inactive
COC(=O)C1C2CC3c4[nH]c5cc(OC)ccc5c4CCN3CC2CC(OC(=O)c2cc(OC)c(OC)c(OC)c2)C1OC (stereo not given),78.7%,inactive,inactive,2640 nM (active),2640 nM (active),2960 nM (active),2350 nM (active),inactive,inactive,–,–,–,3720 nM (active),–,inactive
C[C@H](CCC(=O)O)[C@H]1CC[C@H]2[C@@H]3[C@H](O)C[C@@H]4C[C@H](O)CC[C@]4(C)[C@@H]3CC[C@]12C,97.2%,inactive,inactive,inactive,inactive,inactive,inactive,inactive,–,inactive,inactive,inactive,inactive,inactive,inactive
Cc1cnn(C)c1C(=O)Nc1cc(Nc2ccc3c(C=Cc4ccccn4)n[nH]c3c2)ccc1F,10.9%,inactive,inactive,26400 nM (active),16600 nM (active),18700 nM (active),20900 nM (active),5260 nM (active),–,–,18700 nM (active),14800 nM (active),–,24300 nM (active),–
C[N+](C)([O-])CCNc1ccc(NCC[N+](C)(C)[O-])c2c1C(=O)c1c(O)ccc(O)c1C2=O,19.7%,inactive,inactive,18700 nM (active),16600 nM (active),20900 nM (active),inactive,–,inactive,–,inactive,–,–,inactive,5230 nM (active)
COC1=C2C[C@@H](C)C[C@H](OC)[C@@H](O)[C@@H](C)C=C(C)[C@H](OC(N)=O)[C@@H](OC)C=CC=C(C)C(=O)NC(=CC1=O)C2=O,4.06%,inactive,inactive,590 nM (active),590 nM (active),372 nM (active),296 nM (active),13200 nM (active),–,–,743 nM (active),4690 nM (active),1050 nM (active),4320 nM (active),–
CNC(=O)c1cccc(-c2ccc3c(N4CCOC[C@H]4C)nc(N4CCOC[C@H]4C)nc3n2)c1,20.9%,inactive,inactive,83.3 nM (active),66.2 nM (active),93.5 nM (active),59 nM (active),66.2 nM (active),–,–,–,148 nM (active),14.8 nM (active),122 nM (active),523 nM (active)
O=c1c(O)c(-c2ccc(O)c(O)c2)oc2cc(O)ccc12,2.16%,inactive,inactive,14800 nM (active),18700 nM (active),16600 nM (active),20900 nM (active),13200 nM (active),–,–,18700 nM (active),–,–,24300 nM (active),inactive
CN1[C@H]2CC(OC(=O)[C@@H](CO)c3ccccc3)C[C@H]1[C@H]1O[C@H]12 (stereo not given in full),107% [at 23.2 µM],inactive,inactive,inactive,inactive,inactive,inactive,–,inactive,inactive,inactive,inactive,–,inactive,inactive
C=C(C)[C@@H]1CC[C@]2(C)CC[C@]3(C)[C@H](CC[C@@H]4[C@@]5(C)CC[C@H](O)C(C)(C)[C@H]5CC[C@]43C)[C@@H]12,121%,inactive,inactive,inactive,inactive,inactive,inactive,–,inactive,inactive,–,inactive,inactive,inactive,inactive
O=C1NC(=O)C(=Cc2ccc3nccc(-c4ccncc4)c3c2)S1,4.43%,inactive,inactive,187 nM (active),166 nM (active),132 nM (active),74.3 nM (active),–,743 nM (active),235 nM (active),93.5 nM (active),187 nM (active),16.6 nM (active),432 nM (active),523 nM (active)
NC(=O)N1CCC(CC(=O)N2CCC([C@H]3c4ncc(Br)cc4CCc4cc(Cl)cc(Br)c43)CC2)CC1,6.4%,inactive,inactive,20900 nM (active),16600 nM (active),16600 nM (active),372 nM (active),7430 nM (active),–,23500 nM (active),16600 nM (active),14800 nM (active),14800 nM (active),19300 nM (active),–
COc1ccc2c(c1OC)C(=O)OC2[C@H]1c2c(cc3c(c2OC)OCO3)CCN1C (stereo not given in full),8.98%,inactive,inactive,93.5 nM (active),235 nM (active),52.6 nM (active),inactive,1870 nM (active),–,–,132 nM (active),–,83.3 nM (active),611 nM (active),1040 nM (active)
NS(=O)(=O)OC[C@@H]1C[C@@H](n2ccc3c(N[C@H]4CCc5ccccc54)ncnc32)C[C@H]1O,2.9%,inactive,inactive,332 nM (active),264 nM (active),132 nM (active),148 nM (active),–,inactive,590 nM (active),296 nM (active),148 nM (active),93.5 nM (active),–,1650 nM (active)
NC(=NCCCCCCN=C(N)N=C(N)Nc1ccc(Cl)cc1)N=C(N)Nc1ccc(Cl)cc1,2.49%,inactive,inactive,2960 nM (active),4180 nM (active),9350 nM (active),7430 nM (active),–,inactive,–,–,2960 nM (active),2090 nM (active),–,inactive
CCOC(=O)[C@H](CCc1ccccc1)N[C@@H](C)C(=O)N1[C@@H](C(=O)O)C[C@H]2CCC[C@@H]21,4.82%,inactive,inactive,5260 nM (active),14800 nM (active),18700 nM (active),16600 nM (active),10500 nM (active),–,14800 nM (active),20900 nM (active),9350 nM (active),1870 nM (active),21700 nM (active),–
CCC(C(=O)O)C1CCC(C)C(C(C)C(O)C(C)C(=O)C(CC)C2OC3(C=CC(O)[C@@]4(CC[C@](C)(C5CC[C@@](O)(CC)C(C)O5)O4)O3)C(C)CC2C)O1 (stereo not given in full),12.3%,inactive,inactive,1180 nM (active),1480 nM (active),833 nM (active),2640 nM (active),–,1660 nM (active),11800 nM (active),–,2350 nM (active),–,611 nM (active),5230 nM (active)
CCOc1cc2c(c(F)c1OCC)C(=N)N(CC(=O)c1cc(N3CCOCC3)c(OC)c(C(C)(C)C)c1)C2,2.82%,inactive,inactive,9350 nM (active),10500 nM (active),13200 nM (active),8330 nM (active),–,inactive,–,23500 nM (active),9350 nM (active),–,27300 nM (active),inactive
C[C@]12CCC(=O)C=C1[C@@H]1CC1[C@H]1[C@H]3[C@@H]4C[C@H]4[C@@]4(CCC(=O)O4)[C@@]3(C)CC[C@H]12 (stereo not given in full),92.9%,inactive,inactive,inactive,inactive,inactive,inactive,–,inactive,inactive,–,inactive,–,inactive,inactive
OC[C@H]1OC(O)C[C@@H](O)[C@H]1O (stereo not given in full),115%,inactive,inactive,inactive,inactive,inactive,inactive,inactive,–,–,inactive,inactive,–,inactive,inactive
Nc1ccn(C[C@@H](CO)OCP(=O)(O)O)c(=O)n1,98.1% [at 23.2 µM],inactive,inactive,inactive,inactive,inactive,inactive,–,inactive,inactive,inactive,inactive,inactive,inactive,inactive
CCCc1nc(C(C)(C)O)c(C(=O)O)n1Cc1ccc(-c2ccccc2-c2nn[nH]n2)cc1,103%,inactive,inactive,inactive,inactive,inactive,inactive,–,inactive,inactive,inactive,inactive,–,inactive,inactive
C=CC(=O)Nc1cc(NC(=O)c2ccc(C)c(NC(=O)c3ccno3)c2)cc(C(F)(F)F)c1,3.59%,inactive,inactive,23500 nM (active),20900 nM (active),20900 nM (active),23500 nM (active),inactive,–,–,–,14800 nM (active),–,27300 nM (active),–
Cc1cc(Nc2ncc3c(n2)N(C)C(=O)N(c2cc(NC(=O)c4cccc(C(F)(F)F)c4)ccc2C)C3)n(C)n1,7.39%,inactive,inactive,418 nM (active),372 nM (active),833 nM (active),418 nM (active),–,inactive,935 nM (active),296 nM (active),372 nM (active),209 nM (active),–,1470 nM (active)
